This is part of a sample that, as a whole, favours compounds with a hit. Of some 83,000 tested, about 20% had one in any assay.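 Negative percent growth values reflect cell death: -40 means 40% of the cells present at the start died, and -100 means all died.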 A number with no mark means an inactive call. The source made the active and inactive calls. Rule for the calls: active = growth percent below 10; inactive = the rest.

Assay in all cases: NCI-60 one-dose screen, 48 h (100 = growth as untreated, 0 = no growth, -100 = all killed)
Experiment [1] concerns SK-MEL-2 melanoma. Conditions: 10 µM unless noted.
Experiment [2] concerns EKVX NSCLC. Conditions: 10 µM unless noted.
The subject of experiment [3] is SN12C renal. Conditions: 10 µM unless noted.
The subject of experiment [4] is UO-31 renal. Conditions: 10 µM unless noted.
Experiment [5] concerns TK-10 renal. Conditions: 10 µM unless noted.
The test system of experiment [6] is ACHN renal. Conditions: 10 µM unless noted.
For experiment [7], the system named is A498 renal. Conditions: 10 µM unless noted.
Experiment [8] has as its system CCRF-CEM leukemia. Conditions: 10 µM unless noted.
Experiment [9] has as its system MOLT-4 leukemia. Conditions: 10 µM unless noted.
Experiment [10] concerns RPMI-8226 leukemia. Conditions: 10 µM unless noted.
The test system of experiment [11] is OVCAR-8 ovarian. Conditions: 10 µM unless noted.
The test system of experiment [12] is OVCAR-5 ovarian. Conditions: 10 µM unless noted.
For experiment [13], the system named is OVCAR-4 ovarian. Conditions: 10 µM unless noted.
In experiment [14] the test system is SK-OV-3 ovarian. Conditions: 10 µM unless noted.
The test system of experiment [15] is IGROV1 ovarian. Conditions: 10 µM unless noted.
For experiment [16], the system named is OVCAR-3 ovarian. Conditions: 10 µM unless noted.
Experiment [17] relates to HS 578T breast. Conditions: 10 µM.
For experiment [18], the system named is NCI/ADR-RES ovarian. Conditions: 10 µM unless noted.
The test system of experiment [19] is SR leukemia. Conditions: 10 µM unless noted.
For experiment [20], the system named is CAKI-1 renal. Conditions: 10 µM unless noted.

As to `CN1CCN(c2ccc(N3Cc4ccccc4OC4=C3C(=O)c3c(O)ccc(O)c3C4=O)cn2)CC1`, the growth in [1] was -36.8% (active); in experiment [2], -1.22% (active); in [3], -62% (active); in [4], -99.5% (active); in [5], -98.7% (active); in [6], -100% (active). The growth in experiment [7] was -20.7% (active); in experiment [8] it was -12.7% (active); in experiment [9] it was -17.8% (active); in experiment [10], -7.62% (active); in experiment [11] it was 2.15% (active); in experiment [12], -32.5% (active). For the same compound, the growth in experiment [13] was -97.2% (active); in experiment [14], 26%; in experiment [15], -59.3% (active); in experiment [16], -99.6% (active); in experiment [17], 23.5%; in experiment [18] it was 5.09% (active).

Consider `O=C1c2ccccc2C2N1CCC1CCc3ccccc3N12` (centres undefined), for which the growth in experiment [1] was 99.7%; in experiment [2] it was 104%; in [3], 94.8%; in [4], 55.1%; in experiment [5] it was 108%; in [6], 99.3%. The growth in experiment [7] was 75.5%; in experiment [8] it was 105%; in experiment [9], 101%; in experiment [19], 114%; in experiment [10], 105%; in experiment [11], 101%. Further, the growth in experiment [12] was 92%; in experiment [14], 109%; in experiment [15], 99.8%; in experiment [16], 115%; in experiment [17], 99.8%; in experiment [18], 103%.

Regarding `COc1ccc(/C=C/C(=O)c2ccc(NC(=O)CSc3nnc(-c4ccc(Cl)cc4)n3-c3ccccc3)cc2)cc1`, the growth in [1] was 104%; in experiment [2], 89.4%; in experiment [3] it was 91.2%; in [4], 79.8%; in experiment [5], 113%; in experiment [6] it was 103%. Further, the growth is 84.6% in experiment [7]; 94.9% in experiment [8]; 65.5% in experiment [9]; 60.4% in experiment [10]; 84.6% in [11]; 123% in experiment [12]. Moreover, the growth in [13] is 99.5%; in [14], 104%; in [15] it was 103%; in experiment [16] it was 102%; in experiment [17], 97.1%; in experiment [18], 93.9%.

With `OC(c1cc2c(Cl)cc(Cl)cc2c2cc(C(F)(F)F)ccc12)C1CCCCN1` (centres undefined), the growth in experiment [1] was -65.3% (active); in experiment [2] it was -51.8% (active); in experiment [3], -79.1% (active); in experiment [4], -87.6% (active); in [5], -87.7% (active); in experiment [6] it was -78.6% (active). Also, the growth in experiment [7] is 0.166% (active); in [8], -54.7% (active); in experiment [9] it was -62.6% (active); in experiment [19], -63.5% (active); in experiment [10] it was -44.8% (active); in experiment [11] it was -61% (active). The growth in experiment [12] was -78.5% (active); in experiment [14], -18.3% (active); in experiment [15] it was -67.9% (active); in experiment [16], -86% (active); in [17] it was -56.1% (active); in experiment [18] it was -60.4% (active).

On to `C=CCn1c(SCC(=O)Nc2ccc(C(=O)/C=C/c3ccc(Cl)cc3)cc2)nnc1-c1ccc(Cl)cc1`, for which the growth in experiment [1] is 100%; in experiment [2], 86.6%; in experiment [3], 78.8%; in [4] it was 61.7%; in experiment [5], 90.8%; in [6], 101%. Further, the growth in experiment [7] is 83.8%; in experiment [8] it was 96.5%; in [9], 68.4%; in experiment [10], 17.2%; in [11], 87.9%; in experiment [12], 104%. Also, the growth was 94.8% in [13]; 92% in experiment [14]; 79.5% in experiment [15]; 89.1% in experiment [16]; 84.8% in [17]; 80.5% in experiment [18].

For `Cn1c(=O)c2[nH]c(Cc3ccc4c(c3)OCO4)nc2n(C)c1=O`, the growth in experiment [1] is 122%; in experiment [2], 97.8%; in experiment [3] it was 95.1%; in experiment [4], 93.5%; in experiment [5], 113%; in [6], 92.1%. In addition, the growth in experiment [8] was 87%; in [9], 122%; in [19], 120%; in [10], 88.8%; in experiment [11], 105%; in [12], 90.5%. The growth in experiment [13] was 88.2%; in [14] it was 107%; in [16], 104%; in experiment [18], 107%.

In the case of `Fc1cc(-c2nnc3sc(-c4ccc(Cl)cc4)nn23)c(Cl)cc1Cl`, the growth was 95.7% in [1]; 96.2% in experiment [2]; 103% in experiment [3]; 78.1% in experiment [4]; 99.9% in experiment [5]; 101% in [6]. Besides, the growth was 97.8% in [7]; -75.3% (active) in [8]; 60.6% in [9]; 61.1% in experiment [19]; 102% in [10]; 100% in experiment [11]. The growth in [12] is 101%; in [13] it was 92.5%; in [14] it was 107%; in [17], 66.1%; in [18], 104%.

Take `N#Cc1c(N)c(C(=O)c2ccc3c(c2)OCCO3)n2c1CCCC2`: the growth is 6.49% (active) in experiment [1]; 42.7% in experiment [3]; 34.4% in experiment [4]; 39.9% in experiment [5]; 39% in experiment [6]; 4.26% (active) in experiment [20]. Besides, the growth was 38.8% in [7]; 30.5% in experiment [8]; 12.3% in experiment [9]; -20% (active) in experiment [19]; 4.91% (active) in experiment [10]; 31.5% in experiment [11]. The growth in experiment [12] is 57.9%; in experiment [13] it was 81.2%; in experiment [14] it was 31.3%; in experiment [15] it was 10.8%; in experiment [16] it was -3.73% (active); in experiment [18] it was 8.36% (active).

Take `COc1cccc(NC(=O)[C@H](C(C)C)n2c(=O)[nH]c3ccccc3c2=O)c1`: the growth in experiment [1] was 101%; in experiment [3] it was 105%; in experiment [4], 101%; in [5] it was 105%; in experiment [6], 104%; in [20] it was 97.6%. Moreover, the growth is 114% in experiment [7]; 94.8% in experiment [8]; 96.8% in experiment [9]; 95.8% in [19]; 98.6% in experiment [10]; 96.9% in experiment [11]. Also, the growth is 108% in experiment [12]; 105% in experiment [13]; 101% in experiment [14]; 113% in experiment [15]; 109% in experiment [16]; 110% in [17].

Source of the values: PubChem BioAssay (NCI).
